In all, about 48,000 compounds went through this assay and about 13,000 (27%) showed an effect of 50% or more. This is one part of the list.
The compounds below were run on Wolbachia pipientis (assay: Anti-Wolbachia Cell-Based Screen). Conditions: 5 µM.
Type: functional
Design: scale not given: in the data most compounds retested in dose-response had high values
In the case of `O=C(NCc1ccc2c(c1)CCCO2)c1cn2c(n1)CNCC2`, the “Percent Effect” value is reported as -2.912%.
`O=C(NCc1nnc2n1CCCCC2)N(CC1CCOC1)C1CC1` (configuration not stated) was tested, and the “Percent Effect” value was 99.15%.
`CC(=O)NC1CC(C)(C)Cc2c1cnn2-c1cccc(F)c1` (configuration not stated) was tested, and the “Percent Effect” value was 27.72%.
For `CC(C)(O)CN1CCN(C(=O)COC2CCCC2)CC1`, the “Percent Effect” value was -11.71%.
In the case of `Cc1ccc(CNc2ccc(C(=O)N3CCNC(=O)C3)cn2)cc1`, the “Percent Effect” value is reported as 3.114%.
`Cc1ccc(NC(=O)NC(C)Cn2cccn2)cc1` (configuration not stated) was tested, and the “Percent Effect” value was -6.589%.
In the case of `O=C1CC2(CCN(C(=O)c3ccccn3)C2)Nc2ccccc2N1` (configuration not stated), the “Percent Effect” value is reported as 110.2%.
In the case of `O=C(O)C(F)(F)F.O=C(O)C(F)(F)F.O=C(O)C(F)(F)F.c1cncc(CN2CC[C@@H]3[C@@H]2CCN3Cc2ccc3c(c2)OCO3)c1`, the “Percent Effect” value is reported as -20.95%.
`O=S(=O)(NCCn1ccc(-c2cccs2)n1)C1CC1` was tested, and the “Percent Effect” value was 1.599%.
For `Cc1ccccc1CS(=O)(=O)NCCCN1CCCCC1`, the “Percent Effect” value was -4.018%.
With `O=C(NCC(F)(F)F)C1CCCN(Cc2ccno2)C1` (configuration not stated) the “Percent Effect” value was -13.93%.
`CC(C)(C)C(=O)NCCc1cc2nc(-c3ccncc3)ccn2n1` was tested, and the “Percent Effect” value was 129.3%.
`Cc1cnn(CC(C)NCc2ccc(OCc3ccncc3)cc2)c1` (configuration not stated) was tested, and the “Percent Effect” value was 2.463%.
In the case of `COc1ccccc1[C@@H]1CN(CC2CCC2)C[C@H]1C(=O)O`, the “Percent Effect” value is reported as -30.09%.
With `O=C(CCn1ccc2ccccc21)N1CCC(Nc2cccnc2)CC1` the “Percent Effect” value was -9.935%.
`CCN1CCc2[nH]cnc2C12CCN(c1ccc(Cl)c(C(=O)O)n1)CC2` was tested, and the “Percent Effect” value was -7.204%.
With `Fc1cccc(N2CCCC3(CN(Cc4cccnc4)CCO3)C2)c1.O=C(O)C(F)(F)F.O=C(O)C(F)(F)F.O=C(O)C(F)(F)F` (configuration not stated) the “Percent Effect” value was 2.254%.
For `COCCn1c(C(=O)NCC(C)C(=O)O)cc2ccccc21` (configuration not stated), the “Percent Effect” value was 18.09%.
`CCN1CCN(c2ccc(CNC(=O)c3c(C)noc3C)cn2)CC1` was tested, and the “Percent Effect” value was 9.474%.
With `N#CCCN(Cc1ccco1)C(=O)COC1CCCCC1` the “Percent Effect” value was 5.394%.
With `COc1ccccc1N1CCC(CNCc2cccc(C#N)c2)C1` (configuration not stated) the “Percent Effect” value was -2.203%.
With `Cc1ccc(N2CC[C@H](OCC3CC3)[C@@H]2Cc2cnn(C)c2)nn1` the “Percent Effect” value was 1.399%.
In the case of `Cc1ccc2c(c1)CCC21CCN(C(=O)CO)CC1`, the “Percent Effect” value is reported as -11.41%.
For `COCCOCC(=O)Nc1ccc(F)cc1C`, the “Percent Effect” value was 92.33%.
`COC(=O)C1CCN(c2cc(C)nc(-c3ccncc3)n2)CC1` was tested, and the “Percent Effect” value was 111%.
`Cc1ncccc1CNC(CCO)C1CCCCC1` (configuration not stated) was tested, and the “Percent Effect” value was 3.816%.
For `CSCC(=O)N1C[C@@H](C)[C@](O)(C(C)C)C1`, the “Percent Effect” value was 100.1%.
In the case of `C=Cc1cccc(CN2CCCn3nc(CNS(C)(=O)=O)cc3C2)c1`, the “Percent Effect” value is reported as 10.79%.
With `CCOC(C)c1noc(CN(C)C(=O)c2cc3ccccn3c2)n1` (configuration not stated) the “Percent Effect” value was 5.368%.
`CCN1CC(CN(C)Cc2nc(-c3ccoc3)oc2C)CC1=O` (configuration not stated) was tested, and the “Percent Effect” value was 101.6%.
`CCOC(=O)C1CC2(CCCC2)N2CCC(=O)N12` (configuration not stated) was tested, and the “Percent Effect” value was 94.86%.
`CSc1ncc(C(=O)N2C[C@@H](NC(C)=O)[C@H](c3ccc(C)cc3)C2)cn1` was tested, and the “Percent Effect” value was -0.9583%.
`Cc1nc(NC2CCN(C(=O)C3CC3)CC2)c2cnn(C)c2n1` was tested, and the “Percent Effect” value was 200.9%.
`Cc1cc(C)n(C2CCCN(C(=O)c3cc(C4CC4)on3)C2)n1` (configuration not stated) was tested, and the “Percent Effect” value was 8.092%.
With `COc1ncccc1CNCc1c(C(C)C)nn(C)c1N(C)C` the “Percent Effect” value was 7.273%.
`O=C(O)C(F)(F)F.O=C1NC(c2ccccc2)=N[C@@]12CC[C@@H]1CN(CC3CC3)C[C@@H]12` was tested, and the “Percent Effect” value was 1.711%.
`CCOC(=O)NCCC(=O)NCc1ccc(Oc2ccc(F)cc2)nc1` was tested, and the “Percent Effect” value was -9.89%.
`CCn1nc(C)c(-c2cncn2CCN(C)C2CCCC2)c1C.Cl` was tested, and the “Percent Effect” value was 94.51%.
For `CCNC(=O)NCc1cccc(N2CC=CC2)c1`, the “Percent Effect” value was -0.5505%.
In the case of `O=C(CN1CCOCC1)N1CCN(C2CCc3ccc(F)cc32)CC1` (configuration not stated), the “Percent Effect” value is reported as -10.71%.
`COc1ncccc1CN1CCC2(CCCN2S(C)(=O)=O)CC1.O=C(O)C(F)(F)F.O=C(O)C(F)(F)F` was tested, and the “Percent Effect” value was 2.287%.
In the case of `Cc1ccccc1C(=O)Nc1cnn(CC(=O)NC2CCCC2)c1`, the “Percent Effect” value is reported as -2.578%.
`Cc1ccsc1CNC(=O)NC1CCCc2c1cnn2CCO` (configuration not stated) was tested, and the “Percent Effect” value was 0.2453%.
`Cc1cc(C)nc(N2CC=C[C@@H]2C(=O)NCc2ccc3c(c2)OCO3)n1.Cl` was tested, and the “Percent Effect” value was 87.31%.
`CC1CN(CC(=O)Nc2nncs2)CCN1Cc1nccn1C` (configuration not stated) was tested, and the “Percent Effect” value was -11.48%.
In the case of `CC(=O)NCC(=O)N1CCc2nc(C)nc(C)c2CC1`, the “Percent Effect” value is reported as -10.4%.
`Cc1ccc(-c2ncc(CNc3cnccc3CO)s2)o1` was tested, and the “Percent Effect” value was 8.317%.
In the case of `COc1ccccc1CC1CCN(C(=O)CCc2ccccn2)CC1`, the “Percent Effect” value is reported as -10.18%.
For `O=C(C1CCOC1)N1CCN(CC2CC2)c2ccccc21` (configuration not stated), the “Percent Effect” value was 109.4%.
With `CC(NC(N)=O)C(=O)NCc1ccc(Br)c(F)c1` (configuration not stated) the “Percent Effect” value was -7.533%.
For `O=C(NCC1CC1)[C@@H]1CC[C@@H]2[C@@H](CCN2Cc2ccco2)O1.O=C(O)C(F)(F)F`, the “Percent Effect” value was 95.42%.
With `Cc1noc(C)c1CNC(=O)C(C)Oc1ccccc1F` (configuration not stated) the “Percent Effect” value was -0.2471%.
With `O=C(O)C(F)(F)F.c1cnc(N2Cc3nccn3CC(COc3cccnc3)C2)nc1` (configuration not stated) the “Percent Effect” value was 111.9%.
`CCCNC(=O)Cn1nc(C)c2cnn(C(C)(C)C)c2c1=O` was tested, and the “Percent Effect” value was 7.954%.
With `Cn1cc(CCC(=O)N2C[C@H]3CC[C@@H]2CN(Cc2ccccc2)C3)cn1` the “Percent Effect” value was -15.29%.
`CNc1ncc(CN(C)c2nc(C3CCCC3)nc3c2cnn3C)cn1` was tested, and the “Percent Effect” value was 113.7%.
For `CC(C)(C)Cc1noc2ncc(C(=O)N3CCC3)cc12`, the “Percent Effect” value was -0.07347%.
For `N#Cc1ccc(C(=O)N2CCC(Oc3ccc(C#N)cn3)CC2)cc1`, the “Percent Effect” value was -11.6%.
With `CCc1nc(CC(=O)NC(C#N)CC(C)C)cs1` (configuration not stated) the “Percent Effect” value was 0.9973%.
`CNC(=O)c1coc(-c2csc(C)n2)c1` was tested, and the “Percent Effect” value was 7.776%.
`O=C1CC2(CCN(C(=O)C3CCCCC3)C2)Nc2ccccc2N1` (configuration not stated) was tested, and the “Percent Effect” value was 102.3%.
For `O=C(O)C(F)(F)F.O=C(c1ccccn1)N1CCC2(CC1)C(=O)Nc1ccccc12`, the “Percent Effect” value was -9.696%.
With `COc1ccc(C(C)N2CCC(CNC(C)=O)CC2)cc1Cl` (configuration not stated) the “Percent Effect” value was 4.452%.
In the case of `O=C(Nc1ccccc1)N1CCc2nc(C(=O)N3CCCC3)sc2CC1`, the “Percent Effect” value is reported as 124.8%.
With `CCCS(=O)(=O)N1CCC(Nc2c(F)cc(C#N)cc2F)CC1` the “Percent Effect” value was 13.62%.
With `CC1CN(C2CCN(Cc3nccn3CC(F)(F)F)CC2)CCO1` (configuration not stated) the “Percent Effect” value was -6.653%.
In the case of `CC(c1ccco1)n1cc(-c2cc(CN3CCCC3)cs2)nn1` (configuration not stated), the “Percent Effect” value is reported as 21.85%.
With `CCCc1cncnc1N1CCC(NCCc2nc(O)cc(O)n2)CC1` the “Percent Effect” value was 12.44%.
In the case of `CC(=O)NC1CCCN(C(=O)NCCOc2ccc3c(c2)OCO3)C1` (configuration not stated), the “Percent Effect” value is reported as 106.3%.
`NC(=O)Cn1cc(NC(=O)NCCN2CCc3ccccc3C2)cn1` was tested, and the “Percent Effect” value was 93.55%.
With `Cc1ccc(C(NC(=O)Cc2nc3ncccn3n2)C2CC2)cc1` (configuration not stated) the “Percent Effect” value was -15.47%.
In the case of `CN(C)c1ncnc2c1CCN(S(=O)(=O)c1ccccc1C(F)(F)F)C2`, the “Percent Effect” value is reported as 15.95%.
For `CN(Cc1cc2n(n1)CCN(C(=O)[C@H]1CCCO1)C2)Cc1nccs1`, the “Percent Effect” value was 100.4%.
In the case of `O=C(CC1CC1)N1CCC2(CC(=O)N(c3cccc(F)c3)C2)C1` (configuration not stated), the “Percent Effect” value is reported as -13.04%.
In the case of `CC(=O)Nc1cccc2c1ccn2CC(=O)Nc1n[nH]c(CC(C)C)n1`, the “Percent Effect” value is reported as 102.1%.
With `CS(=O)(=O)N1CCC2(CC1)CC(NCC1CC1)c1ccccc12.O=C(O)C(F)(F)F` (configuration not stated) the “Percent Effect” value was 107.6%.
`CS(=O)(=O)N1CCCC(c2cncc(Nc3ccccn3)n2)C1` (configuration not stated) was tested, and the “Percent Effect” value was 103.2%.
In the case of `Cc1nc2c(c(N3CCC(O)(CN4CCCC4)CC3)n1)CCN(C)CC2`, the “Percent Effect” value is reported as -16.37%.
In the case of `CC(C)S(=O)(=O)Cc1cccc(NC(=O)c2ccc[nH]2)c1`, the “Percent Effect” value is reported as 19.64%.
With `O=C(NCc1cccc(F)c1)Nc1ccn(CCN2CCOCC2)n1` the “Percent Effect” value was -19.73%.
With `O=C(NCC(O)c1ccc(F)cc1F)c1ccccc1F` (configuration not stated) the “Percent Effect” value was 15.04%.
With `CCOC(=O)[C@@H]1[C@@H](O)C(=O)N(C)C12CCN(C(=O)c1ccco1)CC2` the “Percent Effect” value was 104.5%.
For `CC[C@H]1CN(C(=O)C(C)(C)C)CC[C@H]1CC(=O)O`, the “Percent Effect” value was 0.9693%.
For `CC(C)n1cc(CN2CCCN(C(=O)C(C)n3cccn3)CC2)cn1` (configuration not stated), the “Percent Effect” value was 97.33%.
With `CC(C)n1ccnc1CN1CCCN(C(=O)COC2CCCC2)CC1` the “Percent Effect” value was -4.301%.
For `O=C(NCCN1CCCCCC1)c1cccc(Cl)c1Cl`, the “Percent Effect” value was -3.616%.
In the case of `Cc1cc(C)n(C2CN(CCC(N)=O)C2)n1`, the “Percent Effect” value is reported as 109.9%.
In the case of `O=C(NCc1cccnc1OCC(F)(F)F)N1CCOCC1`, the “Percent Effect” value is reported as -14.27%.
`N#Cc1cccc(C(=O)N2C[C@H]3CC[C@@H]2CN(C(=O)C2CCC2)C3)c1` was tested, and the “Percent Effect” value was -9.215%.
For `O=C(c1cccnc1O)N1CCC2(CCCO2)CC1`, the “Percent Effect” value was -3.936%.
In the case of `Cc1ccccc1C(=O)N1CCC2(CCC(C(=O)NCC3CC3)O2)CC1` (configuration not stated), the “Percent Effect” value is reported as 104%.
In the case of `COCCN1CCC(C(=O)N(C)Cc2cccc(Cl)c2)C1` (configuration not stated), the “Percent Effect” value is reported as -62.62%.
In the case of `O=C(c1cnccn1)N1C[C@@H]2CC[C@H](C1)N(C(=O)CCc1ccsc1)C2`, the “Percent Effect” value is reported as 0.0629%.
With `CCN(CC)c1ccc2ccc(C(=O)NC3CC3)cn12` the “Percent Effect” value was -16.69%.
With `CC(O)CCN(C)S(=O)(=O)Cc1ccc(Cl)c(Cl)c1` (configuration not stated) the “Percent Effect” value was 3.883%.
With `CCc1nc(C2CCCN2c2ncc(C(F)(F)F)cc2Cl)no1` (configuration not stated) the “Percent Effect” value was 16.09%.
With `CN1CCN(C(=O)Cc2ccccn2)Cc2cccnc21` the “Percent Effect” value was -6.313%.
With `O=C(c1ccc[nH]1)N(Cc1ccc(O)cc1)CC1CC1` the “Percent Effect” value was -7.123%.
`CCc1nccc(CN2CCC(CNC(=O)[C@H]3CC[C@H](C)CC3)C2)n1` (some centres not stated) was tested, and the “Percent Effect” value was -6.322%.
In the case of `O=C(c1nc(=O)[nH][nH]1)N1CCCC(c2cc(C(F)(F)F)[nH]n2)C1` (configuration not stated), the “Percent Effect” value is reported as -1.931%.
For `COc1cccc(OC)c1CNC(Cc1ccsc1)c1ccc(C)cn1` (configuration not stated), the “Percent Effect” value was 169.8%.
`CNc1cc(C(=O)N(C)Cc2cc(-c3cccs3)n[nH]2)ccn1` was tested, and the “Percent Effect” value was 11.01%.

— ChEMBL document CHEMBL3988442, “University of Dundee, Small-Polar-MMV Screening Library” (2021)
